# Assay outcomes: PubChem BioAssay, National Center for Advancing Translational Sciences (NCATS)
# KB-3-1 cytotox: qHTS assay for MDR1-selective chemotherapeutics: Primary screen using the parental adenocarcinoma cell KB-3-1; actives 1.4% (n = 400,000); KB-3-1 viability, CellTiter-Glo ATP luminescence, 72 h; Potency, µM (highest dose often 46.1 µM), actives largely listed as cytotoxic; further: on the % scale 0 is the no-effect control and ±100 the full control effect; nearly all actives have a fitted effect of over 60% in size
#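 Cells are dispensed, compounds pinned in, plates held at 37 °C for 72 h, then CellTiter-Glo is added and luminescence read after 10 minutes. Cell line: parental KB-3-1 in phenol-red-free DMEM, 10% FBS.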
# PINK1 modulator: A Quantitative High throughput Screen to Identify Chemical Modulators of PINK1 Expression | AID 624263, 2012 | PINK1 immunofluorescence, high-content cytometry, 24 h | actives 0.2% (n = 410,000) | Potency, µM (series often up to 76.6 µM), for inactives: top-dose activation (PINK1 increase), usual class: activators; active means well fitted activation curve with a large enough effect; inconclusive means small, poorly fitted or top-dose-only effect; cell line not stated here; further: % of control where 0% means no effect; nearly all actives have a fitted effect of over 65% in size
#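 Decision-based qHTS: stable cells, 24 h exposure to five compound concentrations, CCCP as control. Fixed cells stained for PINK1 plus nuclear, mitochondrial and cell markers, cytometer read.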
# TSG101-PTAP inh: qHTS Assay for Iinhibitors of HIV-1 Budding by Blocking the Interaction of PTAP/TSG101. Tumor susceptibility gene 101 protein (Homo sapiens), Q99816. Fluorescence polarization, FITC-PTAP peptide / Tsg101 binding. Potency, µM (doses to about 115 µM), without a hit: top-dose activity change, negative = inhibition, actives largely listed as inhibitors. 340,000 tested, under 10 active; active means well fitted inhibition curve with a large enough effect in the main read-out, with a control signal flat, not every such curve was filed as active; inconclusive means small, poorly fitted or top-dose-only effect, or effect the other way, or a change in a side signal; inactive means no such curve, though single readings can be large or run the other way; further: % of control where 0% means no effect
# Target sequence (Q99816 whole entry, looked up): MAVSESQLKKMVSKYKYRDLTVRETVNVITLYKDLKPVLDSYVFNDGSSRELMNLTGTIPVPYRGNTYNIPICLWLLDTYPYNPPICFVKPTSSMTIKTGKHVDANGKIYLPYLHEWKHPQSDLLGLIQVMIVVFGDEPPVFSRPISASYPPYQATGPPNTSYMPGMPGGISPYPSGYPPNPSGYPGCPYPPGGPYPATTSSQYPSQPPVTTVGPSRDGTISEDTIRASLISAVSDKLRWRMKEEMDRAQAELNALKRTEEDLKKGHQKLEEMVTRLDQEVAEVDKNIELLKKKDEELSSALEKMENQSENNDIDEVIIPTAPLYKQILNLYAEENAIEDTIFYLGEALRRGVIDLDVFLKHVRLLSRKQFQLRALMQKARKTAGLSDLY
#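 Fluorescence polarization binding of Tsg101 binding domain (10 uM final) to FITC-labeled PTAP peptide (50 nM final) in HEPES pH 7.5 buffer with NaCl, Tween 20, EDTA, TCEP. Compounds added before peptide; binding 20 min at RT.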
# MCF10A rereplic: A quantitative high throughput screen for small molecules that induce DNA re-replication in MCF 10a normal breast cells; actives 2.9% (n = 350,000); MCF 10A DNA re-replication, Hoechst nuclear intensity, 48 h; Potency, µM (highest dose often 46.1 µM), inactives show at the highest dose activity, positive = re-replication, actives largely listed as activators; further: % of control where 0% means no effect; nearly all actives have a fitted effect of over 50% in size
# KB-V1 MDR tox: qHTS assay for MDR1-selective chemotherapeutics: Primary screen using the drug-selected MDR subline cells KB-V1. actives 3.4% (n = 400,000). AID 1347076, 2019. Potency, µM (highest dose often 46.1 µM), most hits filed as cytotoxic. KB-V1 MDR cells viability, CellTiter-Glo, 72 h; further: on the % scale 0 is the no-effect control and ±100 the full control effect; nearly all actives have a fitted effect of over 60% in size
#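 Drug-selected KB-V1 cells, grown in DMEM lacking phenol red with 10% FBS, receive compound titrations; after three days at 37 degrees C, surviving cell ATP is quantified by CellTiter-Glo luminescence and responses normalized and curve-fitted.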
# SW480 rerep: A quantitative high throughput screen for small molecules that induce DNA re-replication in SW480 colon adenocarcinoma cells; SW480 DNA re-replication, Hoechst DNA content imaging, 48 h; Potency, µM (highest dose often 46.1 µM), without a hit: at the top dose re-replication activation, most hits filed as activators; actives 1.8% (n = 340,000); AID 624297, 2012; further: % of control where 0% means no effect; nearly all actives have a fitted effect of over 55% in size
#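 DNA re-replication was detected as more nuclei of elevated Hoechst intensity after 48 hr exposure to compound (23 nL pinned per well of 250 cells).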
# Starred values were filed as active, the others as inactive; i = inactive; ? = inconclusive; nt = not tested or not shown; [ ] = remark or other dose. Compounds with a hit are over-represented: about 6.8% of the library has one in this group of screens. Unless noted, the call rests on the fitted dose curve; in most records, active means well fitted curve in the direction sought with a large enough effect; inconclusive means small, poorly fitted or top-dose-only effect, or another doubt; inactive means no such curve, though single readings can be large; an effect the other way counts as inactive or inconclusive. Potency means the concentration at half of the fitted maximal effect.
SMILES,KB-3-1 cytotox,PINK1 modulator,TSG101-PTAP inh,MCF10A rereplic,KB-V1 MDR tox,SW480 rerep
COC1=CC(=O)C=C(OC)C1=O,?,0.0%,-3.4%,?,i,-0.5%
CCCCOC(=O)c1cc(=O)[nH]c2ccccc12,i,-4.4%[38.3 µM],-9.8%,0.0%,5.8µM*,-1.6%
c1cncc(OC2CCN(Cc3ccc4c(c3)CN(Cc3ccc5c(c3)CCO5)CCO4)CC2)c1,nt,-0.3%,nt,nt,nt,nt
CCCc1cc(C(=O)N/N=C/c2ccc(C)o2)c2ccccc2n1,?,2.3%,0.1%,?,?,?
Cc1ccc(OCC(=O)N/N=C/C=C/c2ccco2)c(Br)c1,i,1.1%,0.5%,?,i,16.4µM*
Clc1ccccc1OCCCCN1CCNCC1,i,-2.2%,1.0%,20.6µM*,i,-43.8%
O=C(NC1CCCc2c1cnn2-c1ccccc1F)c1ccccc1N1CCOCC1 (stereo unspecified),i,1.2%,-0.2%,-25.6%,i,-6.3%
COC(=O)C(=Cc1ccc(OCc2ccc([N+](=O)[O-])cc2)c(OC)c1)C(=O)OC,i,-3.3%,-2.5%,1.46µM*,?,25.5%
Cc1ccc(CN2CCN(/N=C/c3ccc(C(=O)O)cc3)CC2)c(C)c1,i,5.4%,-0.2%,-0.2%,i,-18.4%
CC(=O)Nc1cccc(Oc2cc(C#N)c(C#N)cc2N2CCCCCC2)c1,?,-1.4%,-7.3%,6.7%,23.1µM*,-3.7%
Nc1ccccc1C(=O)/C=C/c1ccc2c(c1)OCO2,i,-1.5%,-11.7%,?,?,18.4µM*
Cc1cccc(N=N/C(=C\O)C(=O)c2cccs2)c1,i,1.7%,0.5%,?,25.9µM*,-19.8%
COCC(C)NC(=O)CCc1nnc(C2(c3ccc(Cl)cc3)CCC2)o1 (stereo unspecified),i,0.7%,-0.5%,-8.6%,i,-6.5%
CCCCn1c(SCC(=O)c2ccc(OC)cc2OC)nc2cc(S(N)(=O)=O)ccc21,i,2.6%,-3.7%,4.1%,18.4µM*,-4.1%
COc1ccc(NC(=O)c2c(NCc3cccs3)sc3c2CCCCC3)cc1,i,?,nt,nt,i,nt
COc1cccc(/C=C2/CCC(CN(C)C)C2=O)c1 (stereo unspecified),?,-7.2%,-0.1%,2.31µM*,?,5.8µM*
CCOC(=O)N1CCN(c2cc(=O)n(Cc3ccc(F)cc3)c(=O)[nH]2)CC1,i,2.9%[38.3 µM],-2.9%,11.6µM*,i,20.6µM*
Cc1ccc(N=Cc2nc(/C=C/c3cccc([N+](=O)[O-])c3)oc2O)cc1,i,?,-2.3%,?,16.4µM*,-4.1%
CN(c1ccccc1)P(=O)(N(C)c1ccccc1)N(C)c1ccccc1,i,15.8µM*,-5.3%,3.4%,i,22.1%
O=C(Nc1ccc(S(=O)(=O)N2CCOCC2)cc1)c1cc(-c2cc(Cl)ccc2O)n[nH]1,11.6µM*,?,3.4%,?,?,?
CCOC(=O)C(CC)N1CCN(Cc2ccc(F)cc2)C(=O)C1=O (stereo unspecified),i,-0.1%,nt,nt,i,nt
COc1ccc(N2CCN(C(=S)Nc3cc(C)ccn3)CC2)cc1,i,nt,nt,nt,i,nt
O=C1Nc2ccc(Br)cc2C12NNc1ccccc1O2 (stereo unspecified),?,-0.9%,2.7%,23.1µM*,i,2.6%
COc1ccccc1OCC(=O)NCCc1nc2ccccc2[nH]1,i,-1.1%,-3.9%,4.1%,i,-2.3%
Cc1c2cnccc2c(C)c2c1oc1ccccc12,?,-6.9%,0.4%,?,11.6µM*,?
SMILES,KB-3-1 cytotox,PINK1 modulator,TSG101-PTAP inh,MCF10A rereplic,KB-V1 MDR tox,SW480 rerep
CCc1nc2ccccc2n1CCCCOc1ccc(Cl)cc1,i,?,nt,nt,i,nt
CC1(C(=O)NCC2CC2)Cc2c(-c3cccc(C(F)(F)F)c3)ccnc2O1 (stereo unspecified),?,8.5%,nt,nt,?,nt
COc1cccc2sc3cc(NCc4ccc(C)o4)ccc3c(=O)c12,i,7.2%,1.7%,20.6µM*,i,18.4µM*
CCCCN(CC)C(=O)CSc1nc2n[nH]c(C)c2c(=N)n1-c1cccc(Cl)c1,nt,0.6%,nt,nt,nt,nt
O=C(N/N=C/c1ccc[nH]1)c1ccc(COc2cccc3cccnc23)cc1,2.31µM*,?,1.1%,?,i,26.6%
Cc1ccc(S(=O)(=O)CCC(=O)Nc2cccc(S(=O)(=O)N3CCCCCC3)c2)cc1,?,-0.2%,-6.3%,15.6%,9.2µM*,4.9%
CCC(C)/C(C)=N/NC(=O)c1ccc(CSc2nc3ccccc3s2)cc1 (stereo unspecified),?,4.4%,0.2%,?,23.1µM*,-4.0%
N#Cc1ccc(CN2CCCC3(CCN(C(=O)c4csnn4)CC3)C2)cc1,nt,-0.9%,nt,nt,nt,nt
COc1ccc(OCc2cccc(C(=O)O)c2)cc1,?,0.2%,-2.6%,-2.1%,18.4µM*,-3.3%
COc1cccc(CN2C(=O)NC(C)(C3CCN(Cc4cccc(O)c4)CC3)C2=O)c1OC (stereo unspecified),nt,0.1%,nt,nt,nt,nt
COc1cccc(Nc2ncnc3c2cnn3-c2cccc(C)c2)c1,i,-0.6%[38.3 µM],-7.2%,?,20.6µM*,0.5%
O=C(Nc1ccccc1)C1Cc2c(-c3ccc4c(c3)OCO4)ccnc2O1 (stereo unspecified),i,1.5%,nt,nt,i,nt
COCCNC(=S)N/N=C(\C)c1ccc(O)cc1,i,1.2%,-0.7%,14.6%,i,?
CCN1CCN(c2cc(=O)n(Cc3ccc(F)cc3)c(=O)[nH]2)CC1,i,0.9%,-4.2%,3.2%,i,-9.1%
Nc1nc(NCc2ccco2)nc(N2CCCCC2)c1[N+](=O)[O-],i,1.7%,-2.4%,-0.4%,i,-1.8%
COc1ccc(-c2cc(C(=O)OCC(=O)Nc3ccc4c(c3)OCO4)c3ccccc3n2)cc1,i,2.5%,-0.3%,-2.2%,i,-1.3%
COc1ccc(CNc2ncnc3ccc(-c4ccccc4CN(C)C)cc23)c(OC)c1,nt,-1.1%,nt,nt,nt,nt
